# From PubChem
# The list is not random: actives were taken first. Their share in the collection is about 27%.
# CYP2C9 act = increases human cytochrome P450 2C9 activity. recombinant CYP2C9, luciferin-H conversion, luminescence; stronger effect = higher value; factor 1 = untreated enzyme, 0 = blocked. activation factor at 5 µM. actives 1.4% (n = 96,000). AID 1024;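 active means activation factor of 2 or more for CYP2C9 at a 5 µM dose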
# CYP2C19 activ = activators of human cytochrome P450 2C19; AID 1025; P33261; 96,000 tested, under 10 active; activation factor at 5 µM; recombinant CYP2C19, luciferin-H EGE luminescence; stronger effect = higher value; 0 = fully inhibited enzyme, 1 = untreated enzyme;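 active means activation factor of at least 2 at 5 µM in the primary screen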
# CYP2C9 inh = inhibitors of human CYP2C9; inhibition, % at 5 µM; CYP2C9 Supersomes, luciferin-H conversion, luminescence; P11712; AID 777; actives 20% (n = 96,000);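 active means blocking of liver enzyme CYP2C9 beyond about 50% at 5 µM, limit read from the data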
# CYP2C19 inh = inhibitors of human CYP2C19. P33261. CYP2C19 Supersomes, luciferin-H EGE luminescence, 30 min. inhibition, % at 5 µM. actives 21% (n = 96,000);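 active means CYP2C19 inhibition above a set limit at 5 µM in the primary screen, cut at about 50% in these data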
# EphB4 ephrin blk = EphB4-ephrin-B2 interaction antagonism; P54760; inhibition, % at 7 µM; actives 0.15% (n = 97,000); EphB4 LBD / TNYL-RAW-Alexa532 peptide, fluorescence polarization; AID 720;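 active means inhibition above the screen-wide mean inhibition plus 3 SD, cut at about 15% in these data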
# Target sequence (P54760 whole entry, looked up, the tested form may be a part): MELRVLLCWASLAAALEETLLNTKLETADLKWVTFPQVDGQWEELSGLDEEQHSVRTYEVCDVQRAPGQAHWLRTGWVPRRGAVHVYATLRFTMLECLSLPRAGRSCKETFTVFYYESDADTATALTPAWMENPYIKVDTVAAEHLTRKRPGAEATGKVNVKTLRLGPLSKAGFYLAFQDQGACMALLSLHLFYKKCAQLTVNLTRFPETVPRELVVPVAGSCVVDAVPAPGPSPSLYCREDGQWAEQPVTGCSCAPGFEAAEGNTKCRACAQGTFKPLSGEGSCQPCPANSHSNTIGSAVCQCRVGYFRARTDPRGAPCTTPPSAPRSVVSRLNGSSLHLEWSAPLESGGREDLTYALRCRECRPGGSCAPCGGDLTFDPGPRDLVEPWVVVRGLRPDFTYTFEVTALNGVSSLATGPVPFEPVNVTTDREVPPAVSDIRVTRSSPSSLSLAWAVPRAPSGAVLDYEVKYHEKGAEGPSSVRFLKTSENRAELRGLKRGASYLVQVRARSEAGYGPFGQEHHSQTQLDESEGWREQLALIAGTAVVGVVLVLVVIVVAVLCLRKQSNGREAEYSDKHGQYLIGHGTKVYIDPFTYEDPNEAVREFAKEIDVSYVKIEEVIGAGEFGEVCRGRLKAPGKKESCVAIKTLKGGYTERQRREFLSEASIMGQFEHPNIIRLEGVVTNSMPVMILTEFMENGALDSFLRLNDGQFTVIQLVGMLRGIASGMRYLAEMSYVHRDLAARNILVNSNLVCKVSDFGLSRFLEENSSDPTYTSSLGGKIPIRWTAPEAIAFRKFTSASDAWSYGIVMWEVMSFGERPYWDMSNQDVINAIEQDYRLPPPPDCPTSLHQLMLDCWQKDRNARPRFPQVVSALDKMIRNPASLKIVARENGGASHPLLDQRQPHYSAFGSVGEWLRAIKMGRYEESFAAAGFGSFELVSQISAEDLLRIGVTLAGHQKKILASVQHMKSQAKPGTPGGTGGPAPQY
# Hits are given with their value; i = inactive; nt = no result shown.
SMILES,CYP2C9 act,CYP2C19 activ,CYP2C9 inh,CYP2C19 inh,EphB4 ephrin blk
COc1ccc(OC)c(NC(=O)c2ccc(-n3cccn3)nc2)c1,i,i,i,i,i
COc1ccc2sc(NC(=O)CC(C)C)nc2c1,i,i,65.9,57.7,i
CCOC(=O)C(C(=O)Nc1ccccc1)C1CCCCC1 (stereo not given),i,i,i,i,i
CCCn1c(SCC(=O)Nc2sc(C)c(C)c2C(=O)OCC)nc2c1c(=O)n(C)c(=O)n2C,i,i,66,i,i
CC1CCN(c2ccc(C(=O)NCCc3ccccc3)cn2)CC1,i,i,66.6,i,nt
CCCn1nc([N+](=O)[O-])c(C(C#N)c2nc3ccccc3s2)c(Cl)c1=O (stereo not given),i,i,98.6,i,i
COc1ccc(OCC(=O)N2CCN(C(=O)c3cccc(F)c3)CC2)cc1,i,i,i,i,i
Cc1c(C#N)c2ccccc2n1CC(=O)NCc1ccccc1,nt,nt,nt,nt,i
Clc1ccc2c(NCc3ccco3)ncnc2c1,i,i,55.0,78.6,i
COc1ccc2nc(SCC(=O)N3CCN(c4ccccc4F)CC3)c(C#N)cc2c1,nt,nt,nt,nt,i
COc1ccccc1NS(=O)(=O)c1ccc(OC)c(OC)c1,2.6,i,i,99,i
Nc1nc(SCc2nc3scc(-c4ccccc4)c3c(=O)[nH]2)n[nH]1,i,i,50.0,i,i
CCC(=O)Nc1cccc(-c2nc3ccccc3o2)c1,i,i,i,53.5,i
Fc1ccc(-c2csc3nnc(SCc4cccnc4)n23)cc1,i,i,i,83.1,i
COc1cc(CNCCc2ccc(F)cc2)ccc1OCc1ccc(Cl)nc1,i,i,i,i,i
CC(NC(=O)COc1ccccc1)C(=O)OCC(=O)c1cc2ccccc2o1 (stereo not given),i,i,i,i,i
Cc1nc2sc3c(O)cc(=O)[nH]c3c2c(C)c1C,i,i,i,i,i
Brc1cnc(N2CCOCC2)nc1N1CCCCC1,i,i,i,58.3,i
COc1ccc(C(=O)N(C(C)C)C(C)C)c(OC)c1,i,i,i,i,i
CCc1ccc(NC(=O)Cn2c(SC)nc3ccccc32)cc1,i,i,i,i,nt
O=[N+]([O-])c1ccc(Sc2n[nH]c(-c3ccc(Cl)cc3Cl)n2)nc1,i,i,i,i,i
COC(=O)C1CCN(C(=O)c2c(-c3ccccc3Cl)noc2C)CC1,i,i,i,54,i
Cc1ccc(C2CC(c3ccccc3)=NN2C(=S)Nc2ccccc2)o1 (stereo not given),i,i,56,i,i
O=S(=O)(Cc1ccccc1)N1CCN(c2ccccc2)CC1,i,i,i,i,i
NC(=O)C1(N2CCCCC2)CCN(C2CC(=O)NC2=O)CC1 (stereo not given),nt,nt,nt,nt,i
SMILES,CYP2C9 act,CYP2C19 activ,CYP2C9 inh,CYP2C19 inh,EphB4 ephrin blk
O=C(COC(=O)c1cc(S(=O)(=O)N2CCCCC2)ccc1N1CCOCC1)NC1CCCCC1,i,i,i,i,i
CCCc1nc2cc(CC(=O)OC)ccc2o1,i,i,i,i,i
CC1(C)CN(c2ccccc2)N(Cc2ccc(F)cc2)C1=O,i,i,i,60,i
CC(=O)c1c(C)[nH]c(C(=O)Nc2cc(C)cc(C)c2)c1C,i,i,84,58,i
O=C(CCCn1c(=S)[nH]c2cc3c(cc2c1=O)OCO3)N1CCN(c2ccc(F)cc2)CC1,i,i,72,i,i
Oc1cc2ccccc2cc1-c1n[nH]c(=S)o1,i,i,68,i,i
Cc1ccc(CNC(=O)CN2C(=O)C3(OCCCO3)c3ccccc32)cc1,i,i,i,62,i
CC(=O)c1c(C)[nH]c(C(=O)OCC(=O)C(C)(C)C)c1C,i,i,i,i,i
O=C(NCCOC(=O)c1ccccc1C(=O)OCCNC(=O)c1cccnc1)c1cccnc1,i,i,68,96,i
CC1CCN(C(=O)CSc2nnc(-c3ccco3)o2)CC1,i,i,i,i,i
Nc1nc(C2CC(=O)OC23CCCCC3)cs1 (stereo not given),nt,nt,nt,nt,i
C=C(C)CNC(=S)N/N=C(\C)c1ccc(-n2ccnc2)cc1,i,i,100,100,i
O=C(Nc1nc(-c2ccc(Cl)s2)cs1)c1cccs1,i,i,85,54,nt
O=C(Cn1nnc(-c2ccc(Cl)cc2)n1)NC1CCN(Cc2ccccc2)CC1,i,i,i,i,i
CCC1CCCCN1C(=O)CSc1nnc(-c2ccco2)o1 (stereo not given),nt,nt,nt,nt,i
COc1cccc(N2CCN(C(=O)NC3CCCCC3)CC2)c1,i,i,56,i,i
COc1ccc(/C=C/C(=O)c2ccc(NC(=O)c3cccs3)cc2)cc1OC,i,i,71.9,i,i
O=C(CCn1c(=O)oc2ccccc21)Nc1nccs1,i,i,i,i,i
O=C(c1ccccc1Oc1ccccc1)N1CCN(c2ccccc2)CC1,i,i,98,96,i
COc1ccc(N2CCN(Cc3nc4c(c(=O)n(C)c(=O)n4C)n3Cc3cccc(C)c3)CC2)cc1,i,i,i,i,nt
O=C(NCCc1ccccc1)c1nc2c(nnn2Cc2ccccc2Cl)c(=O)[nH]1,nt,nt,nt,nt,i
COC(=O)c1c(C)[nH]c(C(=O)COC(=O)Cc2ccc3c(c2)OCCO3)c1C,i,i,81.2,i,i
CC(=O)Nc1ccc(Nc2ncnc3c2cnn3-c2ccc(C)cc2C)cc1,i,i,51.6,54.3,i
O=C(c1oc(=O)c2ccccc2c1-c1ccccc1)N1CCOCC1,i,i,i,i,i
Cc1ccc(C)c(NC(=O)C2C(c3ccccc3)C2(Cl)Cl)c1 (stereo not given),i,i,i,i,i
SMILES,CYP2C9 act,CYP2C19 activ,CYP2C9 inh,CYP2C19 inh,EphB4 ephrin blk
CCCCC(=Nc1ccc(N)cc1)C1=C(O)C(C(=O)OC)C(C)(C)CC1=O (stereo not given),i,i,51.3,i,i
O=C(CCn1cccc1)NCCc1ccc(Cl)cc1,i,i,i,59,i
CC(C)N1C(=O)CC2(CC[N+](C)(CCOC(=O)C(c3ccccc3)c3ccccc3)CC2)C1=O (stereo not given),i,i,i,i,i
O=C(CSc1n[nH]c(-c2ccc(Cl)cc2Cl)n1)Nc1ccccn1,i,i,72,i,i
CC1CN(C(=O)c2ccc(COCC(F)(F)F)o2)CC(C)O1 (stereo not given),i,i,i,i,i
O=C(Nc1ccc(Cl)c(Cl)c1)c1csc(-c2ccccc2)n1,i,i,i,i,i
O=C(CSc1nc2c(c(=O)n1-c1ccccc1)SCC2)N1CCN(c2ccccc2)CC1,i,i,63.0,82.5,nt
CC(=O)Nc1ccc2c3c(cccc13)CC2,nt,nt,nt,nt,i
CC(=O)Nc1ccc(S(=O)(=O)c2c(N)n(CCN3CCOCC3)c3nc4ccccc4nc23)cc1,i,i,i,i,nt
